In PubChem BioAssay AID1546 (The Scripps Research Institute Molecular Screening Center, 2009) one finds activation data, which are given here for 16 compounds.

Some of the results follow. Unmarked numbers belong to inactive results. Activity calls are given as the source filed them. Rule as the data show it: active = activation above about 45%; inactive = the rest.

Chain of Neuropeptide Y receptor type 1 (Homo sapiens) (P25929 whole entry, looked up): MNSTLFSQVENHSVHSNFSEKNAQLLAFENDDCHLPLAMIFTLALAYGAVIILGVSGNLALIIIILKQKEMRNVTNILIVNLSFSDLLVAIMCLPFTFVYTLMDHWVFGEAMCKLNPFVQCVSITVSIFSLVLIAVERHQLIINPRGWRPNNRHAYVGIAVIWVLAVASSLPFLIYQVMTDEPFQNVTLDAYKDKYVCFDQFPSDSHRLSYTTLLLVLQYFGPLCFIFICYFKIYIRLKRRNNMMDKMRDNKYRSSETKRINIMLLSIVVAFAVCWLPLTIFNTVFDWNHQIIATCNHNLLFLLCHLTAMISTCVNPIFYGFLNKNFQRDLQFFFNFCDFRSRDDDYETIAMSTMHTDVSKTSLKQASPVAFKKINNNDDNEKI

The assay has as its target Neuropeptide Y receptor type 1 (Homo sapiens) (UniProt P25929). The experiment in a line: human Y1 receptor positive modulation or activation – cell-based, confirmation (AID 1546).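 Also: cells challenged with NPY at its EC10 plus isoproterenol stimulus.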 Conditions: cell-based NPY-Y1 potentiator/agonist assay; at 3.6 µM; active compounds read high.
For `COC(=O)c1ccc(NC(=O)CN(c2ccc(C)cc2)S(=O)(=O)c2c(C)n[nH]c2C)cc1`, the activation is 43%.
Turning to `COC(=O)c1sc(-c2ccc(C(C)(C)C)cc2)cc1NC(=O)/C=C/C(=O)O`, the activation was 40.8%.
On to `O=C1/C(=C/c2coc3ccc(O)cc3c2=O)SC(=S)N1c1ccccc1`, for which the activation is 26.1%.
Turning to `O=C(Nc1ccc2c(c1)CCC2)c1cccc(S(=O)(=O)Nc2ccccc2Cl)c1`, the activation is 5.62%.
On to `CSc1nc(-c2ccco2)nn1C(=O)c1ccccc1Cl`, for which the activation is 31.6%.
In the case of `CN1C(=O)c2ccccc2C(C(=O)NCCCN2CCCC2)C1c1c[nH]c2ccccc12` (stereo unspecified), the activation is 7.17%.
Turning to `Cc1cccc(OCC(O)CN2CCN(CCN3C(=O)c4cccc5cccc(c45)C3=O)CC2)c1C` (stereo unspecified), the activation was 63.5% (active).
On to `N#Cc1ccc(C(=O)Nc2nc(-c3cccs3)c(C(=O)C(F)(F)F)s2)cc1`, for which the activation was -50.3%.
On to `O=C(Nc1ccccc1C(F)(F)F)c1cc(-c2ccc(O)cc2)on1`, for which the activation is 2.15%.
Regarding `O=C(c1cccs1)N1CCN(C(=O)N2CCOCC2)CC1`, the activation was -4.4%.
Regarding `O=[N+]([O-])c1cc(Cl)cc(/C=N/NC(=S)Nc2cc(S(=O)(=O)N3CCOCC3)ccc2Cl)c1O`, the activation is 72.1% (active).
Consider `COCCn1nnnc1C(c1ccccc1Cl)N1CCN(c2ccccc2OC)CC1` (stereo unspecified), for which the activation is -14.9%.
As to `CCn1c2ccccc2c2cc(NC(=O)Nc3ccc([N+](=O)[O-])cc3C)ccc21`, the activation is 26.1%.
The result for `CC1=C/C(=N\OS(=O)(=O)c2ccccc2)C=CC1=O` reads 7.41%; that for `Cc1ccccc1NCC(=O)N/N=C\c1ccc([N+](=O)[O-])s1`, 34.6%; that for `CC(=O)c1ccc(NC(=O)C2CC(=O)Nc3nc4ccccc4n32)cc1` (stereo unspecified), 38.7%.
